Assay results as given in PubChem BioAssay (Tox21).
Values joined by “and” are separate entries in the source; they are usually repeats but may differ in a detail not shown here. Equal entries are not always repeated. Records with an inconclusive call do not appear. A call without a number means that no potency is given here. Active and inactive are the calls of the source. Calls follow the shape of the dose curve; as a rule, active = well fitted inhibition curve with a large enough effect in the repeat runs; inconclusive = weak or mixed curves; inactive = no such curve, though single readings can be large or run the other way.
Potency is read from the fitted curve at half-maximal effect.

These molecules were tested against Cytochrome P450 2C19 (Homo sapiens) (UniProt P33261) (assay: Cytochrome P450 Family 2 Subfamily C Member 19 (CYP2C19) small molecule antagonists: luciferase reporter qHTS assay (AID 1671197; also: nearly all actives have a fitted effect of over 65% in size)). Settings: P450-Glo CYP2C19 enzyme, luciferin luminescence, 1 h; series mostly up to 115 µM.
Cytochrome P450 2C19 (Homo sapiens), sequence (P33261 whole entry, looked up): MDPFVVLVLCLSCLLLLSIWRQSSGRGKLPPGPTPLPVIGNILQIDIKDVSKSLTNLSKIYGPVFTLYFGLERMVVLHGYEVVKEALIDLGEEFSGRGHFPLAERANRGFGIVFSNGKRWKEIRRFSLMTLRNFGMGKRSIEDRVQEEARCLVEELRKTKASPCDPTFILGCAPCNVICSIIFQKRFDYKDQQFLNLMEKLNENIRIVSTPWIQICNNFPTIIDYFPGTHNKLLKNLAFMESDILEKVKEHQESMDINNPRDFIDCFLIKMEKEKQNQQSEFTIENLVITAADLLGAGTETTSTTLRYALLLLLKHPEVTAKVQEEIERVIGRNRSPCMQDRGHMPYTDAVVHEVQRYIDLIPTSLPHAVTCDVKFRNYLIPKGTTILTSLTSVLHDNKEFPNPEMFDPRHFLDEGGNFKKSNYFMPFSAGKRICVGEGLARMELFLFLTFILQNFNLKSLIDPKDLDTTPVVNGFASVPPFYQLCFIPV
How it was run: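 First, compounds are pinned into enzyme-substrate mix and held 10 min at room temperature. Second, NADPH regeneration solution is added and plates incubate 1 h at 37C. Third, detection reagent is added and luminescence read after 20 min.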
With `CCCCN(CCCC)C(=S)SSC(=S)N(CCCC)CCCC` the Potency was 17.7 µM (active). For `NC(=O)N(O)[C@@H]1C=C[C@H](Oc2cccc(Oc3ccc(F)cc3)c2)C1`, the Potency was 8.94 µM (active). With `COc1ccc(CCC(=O)c2c(O)cc(O[C@@H]3O[C@H](CO)[C@@H](O)[C@H](O)[C@H]3O[C@@H]3O[C@@H](C)[C@H](O)[C@@H](O)[C@H]3O)cc2O)cc1O` the Potency was “inactive”. For `CC1=CC(=O)CC(C)(C)C1(O)/C=C/C(C)=C\C(=O)O` (centres undefined), the Potency was “inactive”. In the case of `CCCCC/C(=C\c1ccccc1)CO`, the Potency is reported as 1.76 µM (active). `COc1cc2c(N3CCN(C(=O)Nc4ccc(OC(C)C)cc4)CC3)ncnc2cc1OCCCN1CCCCC1` was tested, and the Potency was “inactive”. For `OCC1CC=CCC1` (centres undefined), the Potency was “inactive”. With `CCCCC(CC)C(=O)OCCOCCOCCOCCOC(=O)C(CC)CCCC` (centres undefined) the Potency was 22.4 µM (active). `CCCCCCCC/C=C\CCCCCCCC(=O)OC` was tested, and the Potency was “inactive”. In the case of `CCC(=O)OC/C=C/c1ccccc1`, the Potency is reported as 35.6 µM (active) and 71 µM (active). With `CO/N=C1\CN(c2nc3c(cc2F)c(=O)c(C(=O)O)cn3C2CC2)CC1CN` (centres undefined) the Potency was “inactive”. `Cc1nc2ccccc2s1` was tested, and the Potency was 80.2 µM (active). For `CC1(C)C(=O)N(Br)C(=O)N1Cl`, the Potency was 71 µM (active). `Nc1ccc(C(=O)OCCCOC(=O)c2ccc(N)cc2)cc1` was tested, and the Potency was 17.8 µM (active). With `N#C[C@@H]1C[C@@H]2C[C@@H]2N1C(=O)[C@@H](N)C12CC3CC(CC(O)(C3)C1)C2` the Potency was “inactive”. `CC1=CC(O)CC(C)(C)C1` (centres undefined) was tested, and the Potency was “inactive”. With `CO[Si](C)(OC)OC` the Potency was “inactive”.

These molecules were tested against Cytochrome P450 2C9 (Homo sapiens) (UniProt P11712) (assay: Cytochrome P450 Family 2 Subfamily C Member 9 (CYP2C9) small molecule antagonists: luciferase reporter qHTS assay (AID 1671198; also: nearly all actives have a fitted effect of over 50% in size)). Settings: P450-Glo CYP2C9 enzyme assay, luciferin luminescence; series mostly up to 115 µM.
Cytochrome P450 2C9 (Homo sapiens), sequence (P11712 whole entry, looked up): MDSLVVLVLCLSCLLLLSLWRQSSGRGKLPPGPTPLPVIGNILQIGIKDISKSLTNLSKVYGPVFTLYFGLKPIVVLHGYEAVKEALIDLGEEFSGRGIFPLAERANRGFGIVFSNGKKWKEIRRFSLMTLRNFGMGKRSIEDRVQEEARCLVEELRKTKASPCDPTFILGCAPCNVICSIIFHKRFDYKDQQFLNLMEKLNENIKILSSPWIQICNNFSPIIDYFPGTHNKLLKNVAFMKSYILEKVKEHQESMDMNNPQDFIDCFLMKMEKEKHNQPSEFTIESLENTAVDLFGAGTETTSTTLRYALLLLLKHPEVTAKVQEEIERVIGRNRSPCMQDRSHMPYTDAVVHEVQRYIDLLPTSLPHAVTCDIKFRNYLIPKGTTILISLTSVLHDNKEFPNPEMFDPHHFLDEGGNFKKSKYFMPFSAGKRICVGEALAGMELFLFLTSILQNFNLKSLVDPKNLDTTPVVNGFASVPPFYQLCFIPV
How it was run: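 Enzyme-substrate mix preincubated with compound 10 min at room temperature; reaction started with NADPH regeneration solution, 1 h 37C. Luminescent luciferin product read after 20 min detection reagent.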
`CCCCCCOC(=O)CCCCCCCC(=O)OCCCCCC` was tested, and the Potency was “inactive”. With `Brc1cc(-c2ccc(Br)c(Br)c2Br)cc(Br)c1Br` the Potency was “inactive”. For `Cc1cc(OI)c(C(C)C)cc1-c1cc(C(C)C)c(OI)cc1C`, the Potency was 17.4 µM (active). `O=C(N[C@@H](c1ccccc1)[C@@H]1CCCCN1)c1cccc(C(F)(F)F)c1Cl` was tested, and the Potency was 63.3 µM (active). In the case of `CNC(=S)NC`, the Potency is reported as “inactive”. `Nc1nccs1` was tested, and the Potency was “inactive”. With `O=C(/C=C/c1ccccc1)OCCCc1ccccc1` the Potency was 22.4 µM (active). With `Cc1ccnc2ccccc12` the Potency was “inactive”. For `CC(C)C(OC(=O)c1ccccc1)C(C)(C)COC(=O)c1ccccc1` (centres undefined), the Potency was 2 µM (active). For `CCOC(=O)[C@@H](C)Oc1ccc(Oc2nc3ccc(Cl)cc3o2)cc1`, the Potency was 35.6 µM (active). In the case of `OC/C(Br)=C(\Br)CO`, the Potency is reported as “inactive”. With `O=C(O)c1ccccc1NCCc1ccccc1` the Potency was 13.8 µM (active). In the case of `CC(C)=CC=O`, the Potency is reported as “inactive”. In the case of `Cc1ccc(S)cc1`, the Potency is reported as 35.6 µM (active). With `c1cc[c]([Bi]([c]2ccccc2)[c]2ccccc2)cc1` the Potency was 1 µM (active). `O=C(C(=O)c1ccccc1)c1ccccc1` was tested, and the Potency was “inactive”. In the case of `Cc1cc(S(=O)(=O)O)ccc1N=Nc1c(O)ccc2ccccc12`, the Potency is reported as 31.7 µM (active). `CCOC(=N)CC(=O)OCC` was tested, and the Potency was “inactive”. In the case of `Cc1cc(O)c2c(O)c3c(O)cccc3cc2c1`, the Potency is reported as 4.9 µM (active). `CCCC1C(CC)=CC(CC)=CN1c1ccccc1` (centres undefined) was tested, and the Potency was 17.8 µM (active). In the case of `CCCCCCCCCCCC[N+](C)(C)CCCS(=O)(=O)[O-]`, the Potency is reported as “inactive”. For `C=CC(=C)CCCC(C)(C)OC(C)=O`, the Potency was “inactive”. For `CCCCCCCCCOC(C)=O`, the Potency was “inactive”. With `CCCCN(CCCC)C(=S)SSC(=S)N(CCCC)CCCC` the Potency was 2.8 µM (active). In the case of `NC(=O)N(O)[C@@H]1C=C[C@H](Oc2cccc(Oc3ccc(F)cc3)c2)C1`, the Potency is reported as 31.7 µM (active). For `COc1ccc(CCC(=O)c2c(O)cc(O[C@@H]3O[C@H](CO)[C@@H](O)[C@H](O)[C@H]3O[C@@H]3O[C@@H](C)[C@H](O)[C@@H](O)[C@H]3O)cc2O)cc1O`, the Potency was 25.3 µM (active). In the case of `CC1=CC(=O)CC(C)(C)C1(O)/C=C/C(C)=C\C(=O)O` (centres undefined), the Potency is reported as “inactive”. With `CCCCC/C(=C\c1ccccc1)CO` the Potency was 39.4 µM (active). With `COc1cc2c(N3CCN(C(=O)Nc4ccc(OC(C)C)cc4)CC3)ncnc2cc1OCCCN1CCCCC1` the Potency was “inactive”. `OCC1CC=CCC1` (centres undefined) was tested, and the Potency was “inactive”. In the case of `CCCCC(CC)C(=O)OCCOCCOCCOCCOC(=O)C(CC)CCCC` (centres undefined), the Potency is reported as 12.6 µM (active). In the case of `CCCCCCCC/C=C\CCCCCCCC(=O)OC`, the Potency is reported as “inactive”. With `CCC(=O)OC/C=C/c1ccccc1` the Potency was 39.9 µM (active). In the case of `CO/N=C1\CN(c2nc3c(cc2F)c(=O)c(C(=O)O)cn3C2CC2)CC1CN` (centres undefined), the Potency is reported as “inactive”. For `Cc1nc2ccccc2s1`, the Potency was “inactive”. For `CC1(C)C(=O)N(Br)C(=O)N1Cl`, the Potency was 63.3 µM (active). `Nc1ccc(C(=O)OCCCOC(=O)c2ccc(N)cc2)cc1` was tested, and the Potency was 7.1 µM (active).
